TRPM1 prom inh: MITF TRPM1 promoter inhibition in SK-MEL-5 cells; actives 0.83% (n = 330,000); inhibition, % at 12.5 µM; SK-MEL-5 TRPM1 promoter luciferase, 24 h;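 active means mean inhibition across replicates of 60% or more, whatever share of single replicates reaches that level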
EBV LMP1 NFkB: Epstein-Barr LMP1 NF-kappaB reporter inhibition; LMP1-induced NF-kappaB luciferase reporter cells, luminescence; inhibition, % at 12.5 µM; actives 0.69% (n = 350,000); AID 504558; in the data active means inhibition above about 41%;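 further: 0% = neutral control wells and 100% = reference inhibitor control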
TWEAK-Fn14 inh: inhibitors of TWEAK-Fn14 interaction signaling; TWEAK-stimulated Fn14 reporter cells, luciferase luminescence, 8 h; inhibition, % at 10 µM; actives 2% (n = 360,000); AID 1159606; in the data active means inhibition above about 50%
MITF TRPM1 HTS: activators of MITF-driven TRPM1 promoter activity in SK-MEL-5 cells; SK-MEL-5 TRPM1-promoter luciferase, 24 h; % of positive control, neutral wells = 0; actives 0.75% (n = 300,000); AID 588334; activation, % at 12.5 µM;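 active means mean activation of at least 80% with every replicate also reaching 80%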;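 further: 0% = neutral control wells and 100% = parthenolide positive control wells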
TROY signal inh: blocks TROY-dependent signaling in reporter cells; Q293 LMP1-TROYcd NF-kB luciferase reporter, 4 h; inhibition, % at 10 µM; AID 1347056; actives 0.98% (n = 360,000);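 active means compounds whose plate-normalised and pattern-corrected inhibition of the luciferase reporter signal at the single screening dose is 50% or more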
LGR2 inh: Drosophila LGR2 receptor signaling inhibition. actives 0.35% (n = 380,000). inhibition, % at 9.99 µM. AID 720647. HEK293 LGR2, CRE-luciferase, bursicon-stimulated, 4 h;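 active means drop in luminescence signal, shown as inhibition above about 50% in the replicate tests, limit read from the data, passing the limit was not always enough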;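 further: agonist challenge used bursicon conditioned medium at about half maximal strength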
Numbers without * were called inactive; . = no result given. Only some compounds are listed: those with a hit (about 3% of all), similar ones and a draw of the others.

SMILES	TRPM1 prom inh	EBV LMP1 NFkB	TWEAK-Fn14 inh	MITF TRPM1 HTS	TROY signal inh	LGR2 inh
C[C@@H]1CN([C@H](C)CO)C(=O)c2c(c3ccccc3n2C)-c2ccccc2CO[C@@H]1CN(C)S(=O)(=O)c1ccc(C(F)(F)F)cc1	.	.	.	.	.	53*
C#CCN(C[C@@H]1[C@@H](OC(=O)NCc2ccc(OC)c(OC)c2)[C@@H](OC(=O)NCc2ccc(OC)c(OC)c2)Cn2c(=O)ccc(=O)n21)S(=O)(=O)c1ccc(C)cc1	.	-4	7	.	10	-6
Nc1nc(COc2ccc3ccccc3c2)cs1	-92	-10	6	104*	-63	.
O=S(c1cc(Cl)cc(Cl)c1O)c1cc(Cl)cc(Cl)c1O	.	.	-3	.	54*	-1
C[C@H](CO)N1C[C@H](C)[C@H](CN(C)S(=O)(=O)c2cccs2)OCCCC[C@H](C)Oc2ccc(NC(=O)Cc3ccccc3)cc2C1=O	.	.	.	.	.	14
O=C(Nc1nc(-c2ccc(-c3ccccc3)cc2)cs1)C1CCCO1 (centres undefined)	-24	11	-15	21	-13	.
c1ccc(COc2cccc(CN3CCCCC3)c2)cc1	1	5	103*	-1	-26	-4
CCOC(=O)c1c(-c2ccccc2)oc2ccc(OCC)cc12	-2	-6	1	2	-24	-16
Cc1ccc(S(=O)(=O)/N=C2\C=C(Nc3cccc(C(=O)O)c3)C(=O)c3ccccc32)c(C)c1	17	-13	93*	-15	16	16
COc1ccc2cc3c(N)nn(C(=O)Cc4ccccc4OC)c3nc2c1	27	21	52*	-25	35	1
COc1ccc(CN2C[C@H](C)[C@@H](OC)CN(C)C(=O)c3ccc(NC(=O)C4CC4)cc3OC[C@@H]2C)cc1	.	.	.	.	.	3
O=C(C[C@@H]1C=C[C@@H](NC(=O)CCN2CCCCC2)[C@H](CO)O1)NCc1ccc(Cl)c(Cl)c1	.	.	.	.	.	-11
CC(=O)Nc1ccc2c(c1)C(=O)N(C)[C@H]1CC[C@H](CC(=O)Nc3c(F)cccc3F)O[C@@H]1CO2	.	.	.	.	.	5
COc1cccc(C(=O)N2C[C@H]3[C@@H](c4ccccc42)[C@@H](CO)N3Cc2ccccc2Cl)c1	.	.	.	.	.	9
COc1cccc(Nc2nc(-c3ccc4c(c3)OCCO4)cs2)c1	-75	-36	33	87*	43	.
Cc1cc(C(=O)N/N=C/c2ccc(Cl)c([N+](=O)[O-])c2)c(C)n1-c1ccc(F)cc1	63*	3	63*	-57	42	3
O=C(C[C@@H]1CC[C@H]2[C@@H](COC[C@H](O)CN2Cc2nccs2)O1)NCc1ccccc1F	.	.	.	.	.	6
CCCNC(=O)c1ccc(S(=O)(=O)c2ccc(OC)cc2)c([N+](=O)[O-])c1	48	-9	72*	-46	23	26
CN(C)CCOc1ccc(-c2c(-c3ccccc3)sc3ccccc23)cc1	61*	-17	-32	-59	16	12
CCN(CC)c1ccc(/C=N/NC(=O)c2ccc3nc[nH]c3c2)c(O)c1	58	53*	-37	-57	-5	.
CSc1ccccc1OCc1cc(C(=O)N(C)Cc2ccc3nsnc3c2)no1	-78	-19	5	78	-30	-48
O=C(NC1CCCCC1)N1CCN(c2ccc([N+](=O)[O-])cc2)CC1	15	75*	13	-14	16	-20
C/C(=N\Nc1ncc(Cl)cc1Cl)c1ccccn1	95*	85*	92*	-95	0	.
Cc1csc2c(N3CCN(C(=O)NC(C)(C)C)CC3)ncnc12	-6	3	-2	6	-1	-13
CCOC(=O)c1ccc(NC(=O)COc2ccccc2CNCCc2ccccc2)cc1	-2	-55	-14	5	-3	71*
CC(C)(O)C#Cc1ccc([C@@H]2[C@H]3CN(C(=O)c4ccc(F)cc4)CCCCN3[C@H]2CO)cc1	.	.	.	.	.	4
O=C(NCCc1c[nH]c2ccccc12)OCCCCOC(=O)NCCc1c[nH]c2ccccc12	9	-6	74*	-6	71*	84*
CC12CCC3C(CCC4CC(O)CCC43C)C1CC(O)C2 (centres undefined)	3	0	26	-1	26	8
CN(C)C(=O)C[C@H]1C=C[C@@H](NS(=O)(=O)c2ccccc2)[C@@H](CO)O1	.	.	.	.	.	-9
c1ccc(OCc2nc(-c3cccs3)no2)cc1	-110	-35	-52	108*	-42	.
